High-throughput results (PubChem)
CBX7 AlphaScr: inhibitors of human CBX7 binding to H3K27me3 peptide; AlphaScreen His6-CBX7 / biotin-H3K27me3 peptide binding; active compounds read low; normalised signal (fraction of DMSO) (no concentration beside the values); actives 1.1% (n = 66,000); AID 1224903; in the data active = normalised signal below about 0.5
Target sequence (O95931 whole entry, looked up): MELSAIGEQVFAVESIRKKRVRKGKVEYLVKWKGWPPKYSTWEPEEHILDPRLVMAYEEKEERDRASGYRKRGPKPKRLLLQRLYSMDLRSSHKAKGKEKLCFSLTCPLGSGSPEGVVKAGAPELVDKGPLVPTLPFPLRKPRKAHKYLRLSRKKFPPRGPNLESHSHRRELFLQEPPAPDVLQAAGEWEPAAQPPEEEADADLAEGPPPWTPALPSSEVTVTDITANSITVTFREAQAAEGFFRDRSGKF
Large screens that a line does not name were inactive. Shown is part of a subset that was picked to be rich in hits.

CCOC(=O)c1oc2ccccc2c1NC(=O)c1ccc(S(=O)(=O)N(C)Cc2ccccc2)cc1	none
CCCCOc1ccc(C(=O)NCCc2cc3c(C)ccc(C)c3[nH]c2=O)cc1	none
Cc1ccc(Nc2cc(C(=O)NCCCN3CCCC3)c3ccccc3n2)c(C)c1	none
CCOC(=O)CNc1c(NCc2ccc(OC)cc2)c(=O)c1=O	none
COCCN1C(=O)CCC1(C)C(=O)NC1CCC(C)CC1 (stereo unspecified)	none
CC(=O)N1CCc2cc(S(=O)(=O)NC(CC(C)C)C(=O)N3CC=C(c4ccccc4)CC3)ccc21 (stereo unspecified)	none
COc1ccc(-c2nnc(NC(=O)c3ccc(S(=O)(=O)N(C)Cc4ccccc4)cc3)o2)c(OC)c1	CBX7 AlphaScr 0.0014
O=C(c1ccc(F)c(F)c1)N1CCc2c([nH]c3ccccc23)C1c1ccc(Cl)cc1 (stereo unspecified)	none
c1ccc(Nc2c(-c3ccccn3)nc3ccccn23)cc1	CBX7 AlphaScr 0.24
CCOc1ccc2nc(N3CCCC(C(=O)N4CCN(Cc5ccccc5)CC4)C3)sc2c1 (stereo unspecified)	none
CCC1CCCCN1C(=O)Cn1c(SCc2ccc(F)cc2)nc2ccncc21 (stereo unspecified)	none
CCOc1ccc(Nc2nnc(C(C)(C)C)c(=O)[nH]2)cc1	none
O=c1oc2ccccc2cc1-c1csc(-c2cc3ccc(O)cc3oc2=O)n1	none
CCn1c(C(=O)N2CCC(C(=O)NCc3ccc(F)cc3)CC2)cc2sccc21	none
Cc1oc(-c2ccccc2Cl)nc1CSCC(=O)N1CCc2ccccc21	none
CCCCCCc1cc(-c2[nH]ncc2-c2ccc(Br)cc2)c(O)cc1OC	none
Cc1c(C(=O)Nc2cccc(Cl)c2)sc2ncn(CC(=O)N3CC(C)CC(C)C3)c(=O)c12 (stereo unspecified)	none
Clc1ccc(/C=C/c2ccc3cccc(OCc4ccccc4)c3n2)cc1	none
CCOC(=O)c1cnc2c(C)cc(C)cc2c1Nc1ccc(N(C)C)cc1	CBX7 AlphaScr 0.33
Cc1c(-c2ccccc2)nc2sc3c(c2c1N)CCCCC3	none
Cc1ccc(C)c(OCCCCCCc2c(C)n[nH]c2C)c1	none
C=CCc1ccccc1OCC(O)CN1CCC(C)CC1 (stereo unspecified)	none
COc1ccc(-c2nc(CSCC(=O)NC(C)CCc3ccccc3)c(C)o2)cc1 (stereo unspecified)	none
CCC1Oc2ccc(C)cc2N(CC(=O)N2CCN(c3cccc(C(F)(F)F)c3)CC2)C1=O (stereo unspecified)	none
Oc1cccc2ccc(Nc3ccccn3)nc12	CBX7 AlphaScr 0.0087
CCCc1cc(-c2[nH]ncc2-c2ccc3c(c2)OCCO3)c(O)cc1OC	CBX7 AlphaScr 0.292
Cc1cccc(N2CCN(C(=O)c3cnn(-c4ccccc4)c3-n3cccc3)CC2C)c1 (stereo unspecified)	none
COC(=O)c1c[nH]n2c(NC3CCCC3)c(-c3ccc(F)cc3)nc12	CBX7 AlphaScr 0.28
CCOC(=O)c1cnc2c(C)cc(Cl)cc2c1Nc1ccc(N2CCOCC2)cc1	CBX7 AlphaScr 0.26
COCCCNC(=O)C1CCN(Cc2nc(-c3ccccc3F)oc2C)CC1	none
N#CCCN(CCC#N)S(=O)(=O)c1ccc(C(=O)Nc2nnc(C3CC3)o2)cc1	CBX7 AlphaScr 0.00211
O=C(Nc1nc(SCc2ccccc2Cl)ns1)c1ncn[nH]1	CBX7 AlphaScr 0.053
CN(Cc1ccccc1)S(=O)(=O)c1ccc(C(=O)Nc2ccc(-c3nc4ccccc4[nH]3)cc2)cc1	none
COc1ccc(C(=O)CC2(O)C(=O)N(Cc3ccc(Cl)cc3)c3ccccc32)cc1 (stereo unspecified)	none
Cc1ccc(-c2nc(-c3ccccc3)c3ccccn23)cc1	none
CCN1CCN(C(=O)c2cc(Nc3ccc(C)c(C)c3)nc3ccccc23)CC1	none
COc1ccc(Nc2ncc(C(=O)N3CCN(c4ccccc4F)CC3)c3ccccc23)cc1	none
Cn1c2ccccc2c2c(C(=O)NC3CCCCCC3)cn(C3CCCC3)c(=O)c21	none
Cc1ccc(-c2csc(NC(=O)c3ccc(S(=O)(=O)N4CCOCC4)cc3)n2)c(C)c1	none
O=C(c1cc2c(s1)-c1ccccc1OC2)N1CCC(N2CCCCC2)CC1	none
COc1ccccc1CNC(=O)Cn1ncc2c1-c1cc(C)ccc1OC2	none
CCOC(=O)c1ccc(NC(=O)c2cn(-c3ccccc3)nc2-c2ccc(OC)cc2)cc1	none
CCOc1ccccc1CNC(=O)CCc1cn(C)c2ccccc12	none
COc1ccc(CN2C(=O)c3cccnc3C2Nc2cc(Cl)c(OC)cc2OC)cc1 (stereo unspecified)	CBX7 AlphaScr 0.073
Cc1ccn2c(NC3CCCC3)c(-c3ccncc3)nc2c1	none
COc1ccccc1Nc1ncc(C(=O)NCc2cccnc2)c2ccccc12	none
CN(CC(=O)NC1CCCCC1)S(=O)(=O)c1ccc2c(c1)n(C)c(=O)c(=O)n2C	none
COc1ccc(C)cc1S(=O)(=O)NCCc1c(C)[nH]c2ccc(Br)cc12	none
COCCN(CCOC)S(=O)(=O)c1ccc(C(=O)Nc2nnc(-c3cccc(OC)c3)o2)cc1	none
CC1CCN(c2cc(-n3nc(C(F)(F)F)cc3-c3ccccc3)ncn2)CC1	none
CCOc1ccc(S(=O)(=O)NCCc2c(C)[nH]c3ccc(C)cc23)cc1	none
CCCN(C(=O)Cn1nc(Cc2cccnc2)c2ccccc2c1=O)c1ccc(F)cc1	none
Cc1cc(C)n(-c2nc3ccccc3nc2Nc2ccc(C(C)C)cc2)n1	none
CCc1ccc(NC2c3ccccc3C(=O)N2c2cc(C)ccn2)cc1 (stereo unspecified)	none
CCOC(=O)c1cnc2c(C)cc(Cl)cc2c1Nc1ccc2c(c1)OCCO2	none
O=C(NCCCN1CCN(Cc2ccccc2)CC1)c1cc(-c2ccncc2)nc2ccccc12	none
Cc1nn(CC(=O)NCc2cccs2)c2ccccc12	none
CN(C(=O)Cc1nc(N)n[nH]1)C1(C(=O)Nc2ccccc2)CCCCC1	CBX7 AlphaScr 0.0266
COc1ccc(-c2nnc(NC(=O)c3ccc(S(=O)(=O)N4CCCC4)cc3)o2)c(OC)c1	none
Cc1nn(-c2ccccc2)c(Cl)c1C(=O)Nc1ccc(C)c2cccnc12	none
Cc1ccccc1NCC(O)Cn1c(C)c(C)c2ccccc21 (stereo unspecified)	none
COc1cccc(-c2nnc(NC(=O)c3ccc(S(=O)(=O)N(C)C)cc3)o2)c1	CBX7 AlphaScr 0.23
CCOC(=O)N1CCN(C(=O)CSc2nnc(CNC(=O)c3ccc(OC)c(OC)c3)o2)CC1	none
COc1cc(S(=O)(=O)NCCc2c(C)[nH]c3ccc(C)cc23)c(C)cc1C	CBX7 AlphaScr 0.346
Cc1ccc(C)c(Cc2c(C)nc3c(C(=O)NCc4ccc(Cl)cc4)cnn3c2C)c1	none
Cc1ccc(-c2nc3ncccn3c2NC2CCCCC2)cc1	none
COc1ccc(OC)c2[nH]c(=O)c(CCNC(=O)c3c(-c4ccccc4Cl)noc3C)cc12	none
O=C(NCCOc1ccccc1Cl)Nc1ccc(Br)cc1	none
Cc1cc(N2CCC(C(=O)NC3CCCCCC3)CC2)n2nc(C)c(-c3ccc(Cl)cc3)c2n1	none
Cc1nc2cc(NC(=O)c3ccc(S(=O)(=O)N(C)Cc4ccccc4)cc3)ccc2s1	none
